The supplement of paper PMC10849652
Of roughly 8,800 targets only a part is listed; those with a hit were picked by preference. About 0.5% of all pairs of compound and target were hits.

Columns and labels:
Experiment in all cases: log2 fold change, soluble protein after heating vs DMSO (PISA); higher = thermal stabilisation; K562 lysate, 10 uM; active = over 0.2 and 3.5 SD of the protein, either way, in both replicates (recomputed)
[1] = compound: C#Cc1cccc(Nc2ncnc3cc(OCCOC)c(OCCOC)cc23)c1 [erlotinib]
In short: (§1)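 Pellets of K562 cells were dounce-homogenised in PBS pH 7.4 with 1 mM MgCl2, and the crude extract was held at 1 mg/mL protein for a 30 min treatment with 10 μM compound. Aliquots were heated for 3 min over 48°C-58°C and pooled before NP-40 was added to 0.5% at 4°C. The supernatant from 21,000xg for 90 min was quantified by TMTpro 16plex LC-MS/MS with channel sums equalised. Values are reported from duplicates as log-two fold change in thermal stability relative to solvent controls.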

[2] = compound: C/C(=N\NC(=O)C1=CC(=CC=C1)S(=O)(=O)N2CCOCC2)/C3=C(C=CC(=C3)Cl)O
In short: as §1

[3] = compound: C1=CC(=CC=C1C2=NC3=C(N2)C=C(C=C3)C(=O)N)OC4=CC=C(C=C4)Cl
In short: as §1

[4] = compound: C1=CC2=C(C=CC(=C2)/C=C\3/C(=O)NC(=NCC4=CC=CS4)S3)N=C1
In short: as §1

[5] = compound: C1=CC2=NC=CN=C2C=C1/C=C/3\C(=O)NC(=O)S3
In short: as §1

[6] = compound: C1=CC=C(C=C1)C2=NC(=C(N2)C3=CC=NC=C3)C4=CC(=C(C=C4)Cl)O
In short: as §1

[7] = compound: C1=CC=C2C(=C1)C3=NNC4=CC=CC(=C43)C2=O
In short: as §1

[8] = compound: C1CCN(C1)C(=O)NC2=CC=CC(=C2)NC3=NC=C(C(=N3)NCCC4=CN=CN4)Br
In short: as §1

[9] = compound: C1CN(CCC1(CC2=CC=C(C=C2)Cl)N)C3=NC=NC4=C3C=CN4
In short: as §1

[10] = compound: C1COCCN1CCN2C3=CC=CC=C3N=C2NC(=O)C4=CC(=CC=C4)[N+](=O)[O-] [IRAK-1-4 Inhibitor I]
In short: as §1

[11] = compound: C=CC(=O)N1CCC[C@@H](n2nc(-c3ccc(Oc4ccccc4)cc3)c3c(N)ncnc32)C1 [ibrutinib]
In short: as §1

[12] = compound: CC(=O)c1cnc2ccc(-c3cc(Cl)c(O)c(Cl)c3)nc2c1N[C@H]1CC[C@H](CN(C)C)CC1
In short: as §1

[13] = compound: CC(C)(C)Cn1c(N)nc2ccc(-c3[nH]c(C(C)(C)C)nc3-c3ccc(F)cc3)nc21 [ralimetinib]
In short: as §1

[14] = compound: CC(C)(O)CC(=O)NCCn1ccc2ncnc(Nc3ccc(Oc4cccc(C(F)(F)F)c4)c(Cl)c3)c21
In short: as §1

[15] = compound: CC(C)C1=C2N=C(C=C(N2N=C1)NCC3=CC=CC=C3)NCCCCCCN
In short: as §1

[16] = compound: CC1=C(C(CC(=O)N1)C2=CC=C(C=C2)C(F)(F)F)C(=O)NC3=C(C=C4C(=C3)C=NN4)F
In short: as §1

[17] = compound: CC1=C(C2=C(C=C1)C(=O)C3=CC=CC=C3N2CCCN)C
In short: as §1

[18] = compound: CC1=C(C=C(C=C1)NC(=O)C2=CC(=CC=C2)C(C)(C)C#N)NC3=CC4=C(C=C3)N=CN(C4=O)C
In short: as §1

[19] = compound: CC1=C(C=C(C=C1)NC(=O)C2=CC(=CC=C2)N(C)C)NC(=O)C3=CC=C(C=C3)O
In short: as §1

[20] = compound: CC1=CC=C(C=C1)SC2=C3C=C(SC3=CN=C2)C(=O)N
In short: as §1

Measured: log2 fold change

ERLIN2 (UniProt O94905)
UniProt O94905, sequence (O94905 whole entry, looked up): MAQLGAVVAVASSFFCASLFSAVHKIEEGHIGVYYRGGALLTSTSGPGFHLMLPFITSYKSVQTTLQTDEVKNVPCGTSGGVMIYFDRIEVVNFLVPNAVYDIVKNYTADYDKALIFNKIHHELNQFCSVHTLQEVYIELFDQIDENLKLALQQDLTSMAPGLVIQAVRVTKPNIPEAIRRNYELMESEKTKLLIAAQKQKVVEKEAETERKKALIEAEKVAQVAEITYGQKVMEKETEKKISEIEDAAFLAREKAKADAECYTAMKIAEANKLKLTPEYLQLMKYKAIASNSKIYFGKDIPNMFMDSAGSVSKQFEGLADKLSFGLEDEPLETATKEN
inactive: [1] -0.028 | [2] 0.051 | [3] -0.1 | [4] -0.002 | [5] -0.047 | [6] -0.019 | [7] -0.031 | [8] -0.039 | [9] 0.006 | [10] -0.013 | [11] 0.033 | [12] -0.028 | [13] 0.026 | [14] -0.023 | [15] -0.023 | [16] -0.012 | [17] -0.031 | [18] -0.016 | [19] 0.066 | [20] -0.014

EXOC3 (UniProt O60645)
inactive: [1] 0.033 | [2] 0.027 | [3] 0.006 | [4] 0.033 | [5] 0.039 | [6] 0.011 | [7] -0.04 | [8] 0.018 | [9] -0.001 | [10] 0.013 | [11] -0.029 | [12] -0.012 | [13] 0.025 | [14] 0.048 | [15] 0.025 | [16] 0 | [17] -0.042 | [18] 0.037 | [19] 0.067 | [20] 0.004

EPB41 (UniProt P11171)
UniProt P11171, sequence (P11171 whole entry, looked up): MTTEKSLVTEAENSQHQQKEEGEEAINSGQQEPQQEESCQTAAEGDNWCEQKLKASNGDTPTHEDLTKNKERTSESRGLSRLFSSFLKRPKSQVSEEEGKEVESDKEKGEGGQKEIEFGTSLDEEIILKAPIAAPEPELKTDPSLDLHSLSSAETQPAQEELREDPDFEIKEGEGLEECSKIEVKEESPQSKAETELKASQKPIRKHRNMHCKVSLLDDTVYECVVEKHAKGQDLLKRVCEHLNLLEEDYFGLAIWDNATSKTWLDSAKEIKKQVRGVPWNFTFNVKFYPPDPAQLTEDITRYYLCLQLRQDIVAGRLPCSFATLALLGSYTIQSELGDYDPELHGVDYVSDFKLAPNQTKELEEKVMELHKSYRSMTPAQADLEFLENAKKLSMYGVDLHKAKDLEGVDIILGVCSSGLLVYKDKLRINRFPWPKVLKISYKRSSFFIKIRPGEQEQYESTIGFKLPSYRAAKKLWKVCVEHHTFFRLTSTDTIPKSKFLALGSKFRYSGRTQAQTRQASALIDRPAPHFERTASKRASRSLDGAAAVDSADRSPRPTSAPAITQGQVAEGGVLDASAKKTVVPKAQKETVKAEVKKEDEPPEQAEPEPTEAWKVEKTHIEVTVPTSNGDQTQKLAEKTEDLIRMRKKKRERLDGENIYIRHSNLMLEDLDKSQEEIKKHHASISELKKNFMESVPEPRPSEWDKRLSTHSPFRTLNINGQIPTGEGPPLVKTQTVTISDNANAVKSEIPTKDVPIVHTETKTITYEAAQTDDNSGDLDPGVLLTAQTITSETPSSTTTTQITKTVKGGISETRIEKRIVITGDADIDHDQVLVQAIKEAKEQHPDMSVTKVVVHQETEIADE
inactive: [1] -0.024 | [2] -0.021 | [3] -0.068 | [4] 0.006 | [5] -0.005 | [6] 0 | [7] 0.014 | [8] 0.004 | [9] 0.008 | [10] -0.028 | [11] 0.01 | [12] 0.026 | [13] 0.009 | [14] 0.012 | [15] -0.003 | [16] -0.001 | [17] 0.018 | [18] -0.023 | [19] 0.01 | [20] 0.044

EDARADD (UniProt Q8WWZ3)
inactive: [1] 0.013 | [2] -0.022 | [3] 0.045 | [4] 0.019 | [5] -0.027 | [6] 0.049 | [7] -0.03 | [8] -0.035 | [9] -0.064 | [10] 0.031 | [11] 0.22 | [12] -0.019 | [13] -0.003 | [14] -0.071 | [15] -0.008 | [16] -0.007 | [17] 0.062 | [18] 0.041 | [19] 0.017 | [20] -0.035

EIF3I (UniProt Q13347)
inactive: [1] 0.013 | [2] 0.033 | [3] -0.029 | [4] 0.001 | [5] 0.022 | [6] 0 | [7] -0.026 | [8] 0.004 | [9] -0.007 | [10] -0.039 | [11] 0.018 | [12] -0.019 | [13] 0.035 | [14] 0.046 | [15] 0.032 | [16] 0.003 | [17] 0.013 | [18] 0.009 | [19] 0.056 | [20] 0.022

ENO1, A0A2R8YEM5
inactive: [1] -0.019 | [2] 0.004 | [3] 0.011 | [4] -0.017 | [5] 0.031 | [6] 0.016 | [7] 0.009 | [8] 0 | [9] 0.032 | [10] -0.031 | [11] -0.013 | [12] 0.008 | [13] -0.012 | [14] -0.016 | [15] -0.024 | [16] -0.032 | [17] 0.001 | [18] 0.012 | [19] -0.044 | [20] 0.014

ENGASE (UniProt Q8NFI3)
inactive: [1] 0.036 | [2] 0 | [3] 0.043 | [4] -0.069 | [5] 0.008 | [6] 0.002 | [7] -0.04 | [8] 0.009 | [9] 0.043 | [10] 0.007 | [11] 0.019 | [12] 0.019 | [13] -0.02 | [14] 0.012 | [15] -0.02 | [16] -0.002 | [17] 0.012 | [18] -0.046 | [19] 0.067 | [20] 0

DTWD1 (UniProt Q8N5C7)
UniProt Q8N5C7, sequence (Q8N5C7 whole entry, looked up): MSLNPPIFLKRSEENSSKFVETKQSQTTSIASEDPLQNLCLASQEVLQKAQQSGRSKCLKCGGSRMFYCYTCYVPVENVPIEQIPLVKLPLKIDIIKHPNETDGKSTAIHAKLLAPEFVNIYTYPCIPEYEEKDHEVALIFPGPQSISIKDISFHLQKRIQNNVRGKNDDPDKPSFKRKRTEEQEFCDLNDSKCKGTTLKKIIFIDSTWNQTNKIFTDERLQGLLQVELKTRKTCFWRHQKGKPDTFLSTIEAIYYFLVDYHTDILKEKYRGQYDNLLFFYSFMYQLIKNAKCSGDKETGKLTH
inactive: [1] 0.01 | [2] 0.082 | [3] -0.039 | [4] -0.004 | [5] -0.048 | [6] -0.025 | [7] 0.039 | [8] 0.01 | [9] 0.047 | [10] -0.01 | [11] 0.013 | [12] 0.032 | [13] 0.005 | [14] 0.005 | [15] 0.034 | [16] 0.058 | [17] -0.019 | [18] 0 | [19] -0.02 | [20] -0.027

GABPB1 (UniProt Q06547)
inactive: [1] -0.004 | [2] 0.033 | [3] 0.012 | [4] 0.028 | [5] 0.035 | [6] 0.016 | [7] -0.009 | [8] 0.026 | [9] -0.008 | [10] -0.042 | [11] -0.106 | [12] -0.012 | [13] 0.021 | [14] 0.014 | [15] 0 | [16] 0.013 | [17] -0.026 | [18] 0.003 | [19] 0.071 | [20] 0.024

GALK1 isoform 2 (UniProt P51570)
UniProt P51570, sequence (P51570 whole entry, looked up): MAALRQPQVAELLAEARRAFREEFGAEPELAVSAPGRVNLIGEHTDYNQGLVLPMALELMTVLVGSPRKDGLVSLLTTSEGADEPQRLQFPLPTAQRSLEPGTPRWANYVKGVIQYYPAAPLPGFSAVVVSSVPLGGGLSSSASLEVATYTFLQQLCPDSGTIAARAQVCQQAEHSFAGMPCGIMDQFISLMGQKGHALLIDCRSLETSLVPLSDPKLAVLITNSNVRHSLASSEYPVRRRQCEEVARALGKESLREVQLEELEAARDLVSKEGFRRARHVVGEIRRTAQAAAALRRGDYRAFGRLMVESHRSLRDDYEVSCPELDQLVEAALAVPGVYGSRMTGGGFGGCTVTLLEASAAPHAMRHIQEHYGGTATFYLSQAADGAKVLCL
inactive: [1] 0.021 | [2] 0.022 | [3] 0.01 | [4] -0.076 | [5] -0.024 | [6] -0.015 | [7] -0.031 | [8] 0.023 | [9] 0.058 | [10] 0.042 | [11] 0.002 | [12] 0.032 | [13] -0.013 | [14] -0.001 | [15] -0.006 | [16] -0.021 | [17] -0.026 | [18] 0.002 | [19] -0.001 | [20] 0.04

GGA2 (UniProt Q9UJY4)
inactive: [1] -0.014 | [2] 0.042 | [3] 0.064 | [4] 0.016 | [5] 0.019 | [6] 0.014 | [7] -0.054 | [8] 0.074 | [9] 0.034 | [10] 0.01 | [11] -0.007 | [12] 0 | [13] 0.026 | [14] -0.01 | [15] -0.062 | [16] 0.099 | [17] 0.01 | [18] -0.024 | [19] 0.031 | [20] -0.021

EEF1AKMT4 (UniProt P0DPD7)
UniProt P0DPD7, sequence (P0DPD7 whole entry, looked up): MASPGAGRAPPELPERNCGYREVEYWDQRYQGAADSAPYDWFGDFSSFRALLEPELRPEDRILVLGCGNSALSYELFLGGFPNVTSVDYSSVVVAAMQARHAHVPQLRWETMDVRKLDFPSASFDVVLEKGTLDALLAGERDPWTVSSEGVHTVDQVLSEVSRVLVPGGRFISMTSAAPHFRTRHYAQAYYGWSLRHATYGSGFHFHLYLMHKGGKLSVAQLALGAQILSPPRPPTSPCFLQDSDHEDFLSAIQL
inactive: [1] 0.057 | [2] 0.097 | [3] 0.073 | [4] 0.025 | [5] 0.039 | [6] -0.021 | [7] -0.081 | [8] -0.019 | [9] 0.08 | [10] 0.107 | [11] 0.023 | [12] -0.012 | [13] -0.003 | [14] -0.053 | [15] 0.003 | [16] -0.006 | [17] -0.055 | [18] -0.029 | [19] -0.029 | [20] 0.069

EIF2B5 (UniProt Q13144)
UniProt Q13144, sequence (Q13144 whole entry, looked up): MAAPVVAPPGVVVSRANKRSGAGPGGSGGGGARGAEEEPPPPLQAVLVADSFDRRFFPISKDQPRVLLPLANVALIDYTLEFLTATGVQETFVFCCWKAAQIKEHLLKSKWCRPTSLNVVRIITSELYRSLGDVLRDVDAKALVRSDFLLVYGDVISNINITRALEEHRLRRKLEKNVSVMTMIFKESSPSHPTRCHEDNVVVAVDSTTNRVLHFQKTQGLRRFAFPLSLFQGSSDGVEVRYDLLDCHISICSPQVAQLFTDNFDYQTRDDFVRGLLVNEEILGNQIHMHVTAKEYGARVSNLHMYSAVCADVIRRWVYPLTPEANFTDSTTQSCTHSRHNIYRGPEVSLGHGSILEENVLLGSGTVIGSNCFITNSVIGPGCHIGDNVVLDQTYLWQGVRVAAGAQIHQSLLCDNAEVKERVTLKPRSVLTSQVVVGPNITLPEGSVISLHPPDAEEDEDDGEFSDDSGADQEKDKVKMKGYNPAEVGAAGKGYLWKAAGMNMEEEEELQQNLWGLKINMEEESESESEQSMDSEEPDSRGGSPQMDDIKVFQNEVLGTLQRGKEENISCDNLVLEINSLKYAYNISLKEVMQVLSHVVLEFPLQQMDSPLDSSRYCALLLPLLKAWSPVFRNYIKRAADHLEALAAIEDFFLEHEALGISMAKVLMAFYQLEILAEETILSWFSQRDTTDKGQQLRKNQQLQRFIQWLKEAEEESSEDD
inactive: [1] 0.015 | [2] -0.052 | [3] -0.017 | [4] 0.011 | [5] 0.03 | [6] -0.011 | [7] -0.054 | [8] 0.006 | [9] 0.007 | [10] 0.027 | [11] 0 | [12] 0.008 | [13] 0.027 | [14] -0.018 | [15] 0.008 | [16] -0.019 | [17] 0.012 | [18] -0.031 | [19] 0.008 | [20] 0.02

GIGYF2 (UniProt Q6Y7W6)
inactive: [1] -0.011 | [2] -0.033 | [3] -0.024 | [4] -0.016 | [5] 0.018 | [6] 0.005 | [7] -0.005 | [8] 0.006 | [9] -0.005 | [10] 0.002 | [11] -0.01 | [12] 0.004 | [13] 0.014 | [14] -0.016 | [15] 0.029 | [16] -0.015 | [17] 0.01 | [18] 0.007 | [19] -0.006 | [20] 0.023

EFCAB14 (UniProt O75071)
UniProt O75071, sequence (O75071 whole entry, looked up): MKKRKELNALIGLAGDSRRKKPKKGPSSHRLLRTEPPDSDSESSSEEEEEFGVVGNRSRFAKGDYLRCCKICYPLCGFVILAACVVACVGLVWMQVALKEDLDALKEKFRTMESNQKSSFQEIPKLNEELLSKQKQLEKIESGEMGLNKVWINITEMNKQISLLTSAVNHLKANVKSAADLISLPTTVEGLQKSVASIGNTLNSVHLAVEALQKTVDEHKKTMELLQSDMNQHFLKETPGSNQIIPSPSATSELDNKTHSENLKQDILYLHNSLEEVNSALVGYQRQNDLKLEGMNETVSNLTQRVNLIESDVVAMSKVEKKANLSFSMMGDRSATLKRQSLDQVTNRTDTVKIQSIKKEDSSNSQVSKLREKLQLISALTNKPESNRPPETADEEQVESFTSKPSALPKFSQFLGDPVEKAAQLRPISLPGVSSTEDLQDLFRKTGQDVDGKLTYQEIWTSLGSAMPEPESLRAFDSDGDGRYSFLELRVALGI
inactive: [1] 0.019 | [2] 0.115 | [3] 0.043 | [4] -0.036 | [5] -0.019 | [6] -0.042 | [7] -0.022 | [8] 0.01 | [9] 0.042 | [10] 0.011 | [11] 0.026 | [12] 0.015 | [13] 0.055 | [14] -0.075 | [15] -0.045 | [16] 0.077 | [17] 0.02 | [18] 0.011 | [19] 0.016 | [20] 0.012

GAPVD1 isoform 6 (UniProt Q14C86)
UniProt Q14C86, sequence (Q14C86 whole entry, looked up): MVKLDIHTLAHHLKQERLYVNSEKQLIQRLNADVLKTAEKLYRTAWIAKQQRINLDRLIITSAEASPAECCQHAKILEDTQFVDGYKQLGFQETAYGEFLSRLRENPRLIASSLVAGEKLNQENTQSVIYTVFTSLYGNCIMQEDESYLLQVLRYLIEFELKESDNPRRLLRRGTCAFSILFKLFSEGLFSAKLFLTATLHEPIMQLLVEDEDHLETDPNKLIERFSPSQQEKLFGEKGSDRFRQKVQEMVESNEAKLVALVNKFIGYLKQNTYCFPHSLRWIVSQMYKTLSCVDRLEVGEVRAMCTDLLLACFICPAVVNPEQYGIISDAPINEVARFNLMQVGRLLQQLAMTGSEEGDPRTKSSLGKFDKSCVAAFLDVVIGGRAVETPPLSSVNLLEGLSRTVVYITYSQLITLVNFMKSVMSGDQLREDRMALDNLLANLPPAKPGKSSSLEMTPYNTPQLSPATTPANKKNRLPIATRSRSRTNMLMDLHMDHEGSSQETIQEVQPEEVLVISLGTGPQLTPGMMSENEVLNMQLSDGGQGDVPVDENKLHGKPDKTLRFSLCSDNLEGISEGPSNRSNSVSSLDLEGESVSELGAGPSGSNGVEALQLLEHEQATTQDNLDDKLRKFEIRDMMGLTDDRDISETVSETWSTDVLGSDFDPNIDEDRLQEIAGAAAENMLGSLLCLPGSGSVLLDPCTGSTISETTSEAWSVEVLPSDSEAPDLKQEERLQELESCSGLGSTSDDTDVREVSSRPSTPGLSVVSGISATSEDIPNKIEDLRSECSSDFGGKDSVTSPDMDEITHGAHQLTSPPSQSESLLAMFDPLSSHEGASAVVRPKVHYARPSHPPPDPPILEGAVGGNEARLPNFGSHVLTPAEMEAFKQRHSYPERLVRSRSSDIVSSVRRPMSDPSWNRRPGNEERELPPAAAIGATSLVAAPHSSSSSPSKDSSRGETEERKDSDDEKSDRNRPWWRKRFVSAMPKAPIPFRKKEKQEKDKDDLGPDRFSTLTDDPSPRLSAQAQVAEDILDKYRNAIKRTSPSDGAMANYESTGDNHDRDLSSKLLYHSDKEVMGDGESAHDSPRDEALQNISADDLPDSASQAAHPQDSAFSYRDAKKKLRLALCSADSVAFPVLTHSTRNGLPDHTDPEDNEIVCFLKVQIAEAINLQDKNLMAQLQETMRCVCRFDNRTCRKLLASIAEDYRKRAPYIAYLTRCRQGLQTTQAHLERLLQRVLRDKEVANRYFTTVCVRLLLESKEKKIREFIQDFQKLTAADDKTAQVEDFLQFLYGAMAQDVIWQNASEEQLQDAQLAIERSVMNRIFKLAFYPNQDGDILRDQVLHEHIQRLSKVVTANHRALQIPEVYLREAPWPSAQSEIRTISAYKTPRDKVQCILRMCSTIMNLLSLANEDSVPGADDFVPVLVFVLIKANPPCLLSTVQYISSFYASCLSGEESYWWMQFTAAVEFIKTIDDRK
inactive: [1] 0.01 | [2] 0 | [3] -0.051 | [4] 0.01 | [5] 0.019 | [6] 0 | [7] -0.013 | [8] 0.007 | [9] -0.025 | [10] -0.015 | [11] 0.005 | [12] 0.003 | [13] 0.031 | [14] -0.004 | [15] -0.018 | [16] 0.028 | [17] 0.008 | [18] 0.003 | [19] 0.011 | [20] 0.018
